Inconclusive results are not listed. The source made the active and inactive calls. Unless noted, the call rests on the fitted dose curve; in most records, active means well fitted inhibition curve with a large enough effect; inconclusive means small, poorly fitted or top-dose-only effect; inactive means flat fitted curve, though single readings scatter.
What was measured:
[1] = AP1 Signaling Pathway (AID 357; active means well fitted curve in either direction with a large enough effect, not every such curve was filed as active;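 further: ME-180 reporter cells stimulated with EGF at its EC50 level; on the % scale 0 is the no-effect control and ±100 the full control effect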)
Method in brief: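 Titration-series screen for positive or negative modulators of EC50 EGF-induced signaling in ME-180 cells carrying an AP-1-driven beta-lactamase reporter. After 5 hours at 37 degrees Celsius, CCF4 460nm/530nm emission ratio gave %Activity; AC50 values derived.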

[2] = target: Cytochrome P450 1A2 (Homo sapiens) (UniProt P05177); assay: p450-cyp1a2 (AID 410; calls by dose curve; further: potency means the concentration at half of the fitted maximal effect;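 on activity change, negative = inhibition: -100% = full effect of reference inhibitor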)
Method in brief: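 Luminescent readout of luciferin formed from Luciferin-ME by human CYP1A2; data normalized against complete inhibition by 57 uM furafylline. Enzyme 20nM, substrate 100uM at Km, 100mM KPO4 buffer, 60 min reaction at room temperature.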

[3] = Stat Signaling Pathway (AID 446; active means well fitted curve in either direction with a large enough effect, not every such curve was filed as active;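 further: ME-180 cervical cancer cells given 40 pM IL-6 alongside compound; SIE-controlled beta-lactamase reporter measured as 460/530 nm FRET emission ratio; on the % scale 0 is the no-effect control and ±100 the full control effect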)
Method in brief: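 Screening format detects activators and inhibitors alike: ME-180 SIE-bla cells stimulated at 40 pM IL-6 for 5 hrs with compound, then dual-emission beta-lactamase read at 405 nm excitation.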

[4] = target: Glucocorticoid receptor (Homo sapiens) (UniProt P04150); assay: GR-GFP Redistribution (AID 450;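 active means compounds whose dose series gives a full or clear partial fitted curve of increased nuclear translocation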; further: potency means the concentration at half of the fitted maximal effect); settings: U2OS GR-GFP nuclear translocation, laser cytometry, 2 h
[5] = target: Glucocorticoid receptor (Homo sapiens) (UniProt P04150); assay: GR-EFC Redistribution (AID 451; calls by dose curve; further: potency means the concentration at half of the fitted maximal effect); settings: CHO-K1 GR-EFC translocation, beta-gal luminescence, 2 h
Method in brief: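 Translocation of GR-ED fusion to nuclear EA restores b-gal, read by luminescence after 1 h room-temperature detection. Engineered CHO-K1 biosensor cells, 1,000/well, exposed 2 h at 37 C to titrations up to 46 uM final.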

[6] = target: Mitogen-activated protein kinase 10 (Mus musculus) (UniProt Q61831); assay: JNK3 AlphaScreen Assay (AID 530; active means well fitted curve in either direction with a large enough effect, not every such curve was filed as active;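 further: kinase came from lysate of stimulated human HepG2 cells; signal reports phosphorylation of biotinylated GST-cJun 1-79 at Ser73 with 10 µM ATP; on the % scale 0 is the no-effect control and ±100 the full control effect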)
Method in brief: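 Compound titrations were preincubated 15 minutes at room temperature with substrate, antibody and pre-activated JNK3-containing HepG2 lysate. Reactions were started with 10 uM ATP and stopped with EDTA-containing bead buffer for AlphaScreen detection.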

[7] = target: 3',5'-cyclic-AMP phosphodiesterase 4B (Homo sapiens) (UniProt Q07343); assay: qHTS Assay for Inhibitors of PDE-IV (AID 607; active means well fitted activation curve with a large enough effect in the main read-out, with a control signal flat, not every such curve was filed as active; further: % of control where 0% means no effect)
Method in brief: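 The readout is membrane depolarisation from a cAMP-sensing CNG channel, detected with a potential dye at ex 535/em 590. Cells were HEK293-derived (endogenous PDE-IV) at 1000 cells/well, titrated up to 22.9 uM final.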

[8] = qHTS Assay for Lipid Storage Modulators (AID 1519; calls by dose curve); settings: Drosophila S3 cells, BODIPY lipid droplet/cell ratio, laser cytometry, cells loaded with oleic acid; for activity change, negative = inhibition: at 25.7 µM (top of the series)
Method in brief: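 Cells seeded at 5,000 per well were treated with compounds over a concentration series and loaded with oleic acid (400 uM, as added). Lipid droplet fluorescence (488 nm excitation, 500-530 nm channel) was read by laser-scanning cytometry and normalized to 20 uM Triacsin C.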

[9] = target: Luciferin 4-monooxygenase (Photinus pyralis) (UniProt P08659); assay: Biochemical firefly luciferase enzyme assay for NPC (AID 624030);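 further: purified P. pyralis luciferase at 10 nM with luciferin and ATP substrate; 0% = DMSO and -100% = full luciferase inhibition by PTC124 control; nearly all actives have a fitted effect of over 70% in size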
Method in brief: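 Direct inhibition of firefly luciferase enzyme (10 nM final, 50 mM Tris Acetate) assessed by luminescence within 5 minutes. Percent activity scaled between DMSO and PTC124 positive control, with concentration-effect curves classified by fit quality and response.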

[10] = target: Ubiquitin carboxyl-terminal hydrolase 1 (Homo sapiens) (UniProt O94782); assay: Inhibitors of USP1/UAF1: Pilot qHTS (AID 504865);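 further: rhodamine fluorescence freed from ubiquitin-rhodamine substrate followed over time; top concentration of the series differs between compounds; on the % scale 0 is the no-effect control and ±100 the full control effect; nearly all actives have a fitted effect of over 35% in size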
Method in brief: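 In 50mM HEPES pH 7.8 containing 0.5mM EDTA, 1mM TCEP, 0.1 mg/ml BSA and 0.01% Tween-20, 1nM USP1/UAF1 is exposed to compound for 15 min, then Ub-Rho (150nM final) is added and fluorescence is read over time.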

[11] = NFAT Signaling Pathway (AID 444; active means well fitted curve in either direction with a large enough effect, not every such curve was filed as active;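 further: carbachol stimulus at about its EC50 of 1 µM final; on the % scale 0 is the no-effect control and ±100 the full control effect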); settings: Jurkat NFAT-bla M1, carbachol, beta-lactamase ratio, 5 h; at 17.2 µM (top of the series) unless noted
Method in brief: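 Read-out: CCF4 FRET ratio (460 nm/530 nm) after 1 h RT dye loading, used for %activity and AC50 from titration series. Cells: Jurkat NFAT-β-lactamase/M1 line, treated with compound plus 1 uM carbachol for 5 h, 37 °C.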

[12] = qHTS profiling for inhibitors of Plasmodium falciparum proliferation (AID 504749); further: nearly all actives have a fitted effect of over 60% in size; further: potency means the concentration at half of the fitted maximal effect;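 on activity, negative = inhibition: 0% = DMSO vehicle and full inhibition = artemisinin control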; settings: P. falciparum in erythrocytes, SYBR Green DNA, 72 h
Method in brief: (§1)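 Infected RBCs, 0.3% parasitemia/2.5% Hct final; cpd 72 h, 37 C, 5% CO2; lysis buffer with saponin/triton/SYBR Green I, o/n RT dark; FI 485/535; norm. to artemisinin (0.29 uM) and DMSO.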

C2A = assay: as above; settings: P. falciparum in erythrocytes, SYBR Green DNA, 72 h; series mostly up to 12.8 µM
Method in brief: as §1

CP238 = assay: as above; settings: P. falciparum in erythrocytes, SYBR Green DNA, 72 h; series mostly up to 12.8 µM
Method in brief: as §1

CP256 = assay: as above; settings: P. falciparum in erythrocytes, SYBR Green DNA, 72 h; series mostly up to 12.8 µM
Method in brief: as §1

FAB9 = assay: as above; settings: P. falciparum in erythrocytes, SYBR Green DNA, 72 h; series mostly up to 12.8 µM
Method in brief: as §1

JCK = assay: as above; settings: P. falciparum in erythrocytes, SYBR Green DNA, 72 h; series mostly up to 12.8 µM
Method in brief: as §1

PC49 = assay: as above; settings: P. falciparum in erythrocytes, SYBR Green DNA, 72 h; series mostly up to 12.8 µM
Method in brief: as §1

SC27B = assay: as above; settings: P. falciparum in erythrocytes, SYBR Green DNA, 72 h; series mostly up to 12.8 µM
Method in brief: as §1

W2 = assay: as above; settings: P. falciparum in erythrocytes, SYBR Green DNA, 72 h; series mostly up to 12.8 µM
Method in brief: as §1

[13] = measured here: cell count channel max response
[14] = measured here: lipid channel max response
[15] = at 12.8 µM (top of the series), parasite line A
[16] = at 12.8 µM (top of the series), parasite line B
[17] = at 28.7 µM (top of the series), parasite line A
[18] = at 28.7 µM (top of the series), parasite line B

Chain of Glucocorticoid receptor (Homo sapiens) (P04150 whole entry, looked up, the tested form may be a part): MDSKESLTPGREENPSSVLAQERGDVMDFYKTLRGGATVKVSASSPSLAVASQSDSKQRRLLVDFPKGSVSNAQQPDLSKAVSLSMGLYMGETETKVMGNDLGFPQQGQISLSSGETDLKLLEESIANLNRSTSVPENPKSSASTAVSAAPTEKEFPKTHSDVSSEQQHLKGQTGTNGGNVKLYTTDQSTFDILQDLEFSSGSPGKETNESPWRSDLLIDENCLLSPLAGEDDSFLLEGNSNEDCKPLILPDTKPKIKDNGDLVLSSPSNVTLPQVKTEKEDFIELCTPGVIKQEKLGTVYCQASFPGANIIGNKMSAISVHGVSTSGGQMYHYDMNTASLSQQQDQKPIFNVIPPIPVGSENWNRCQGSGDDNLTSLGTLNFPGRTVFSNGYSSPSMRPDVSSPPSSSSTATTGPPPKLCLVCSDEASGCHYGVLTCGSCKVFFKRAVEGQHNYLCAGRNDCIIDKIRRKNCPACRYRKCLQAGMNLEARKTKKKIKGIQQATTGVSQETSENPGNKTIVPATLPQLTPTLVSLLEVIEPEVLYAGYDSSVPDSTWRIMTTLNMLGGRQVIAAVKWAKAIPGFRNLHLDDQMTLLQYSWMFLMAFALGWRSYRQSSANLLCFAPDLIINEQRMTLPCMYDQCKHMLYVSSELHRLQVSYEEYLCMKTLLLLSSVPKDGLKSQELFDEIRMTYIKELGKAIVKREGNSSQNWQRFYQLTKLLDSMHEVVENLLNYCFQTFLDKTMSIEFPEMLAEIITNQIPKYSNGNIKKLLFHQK
Chain of Cytochrome P450 1A2 (Homo sapiens) (P05177 whole entry, looked up): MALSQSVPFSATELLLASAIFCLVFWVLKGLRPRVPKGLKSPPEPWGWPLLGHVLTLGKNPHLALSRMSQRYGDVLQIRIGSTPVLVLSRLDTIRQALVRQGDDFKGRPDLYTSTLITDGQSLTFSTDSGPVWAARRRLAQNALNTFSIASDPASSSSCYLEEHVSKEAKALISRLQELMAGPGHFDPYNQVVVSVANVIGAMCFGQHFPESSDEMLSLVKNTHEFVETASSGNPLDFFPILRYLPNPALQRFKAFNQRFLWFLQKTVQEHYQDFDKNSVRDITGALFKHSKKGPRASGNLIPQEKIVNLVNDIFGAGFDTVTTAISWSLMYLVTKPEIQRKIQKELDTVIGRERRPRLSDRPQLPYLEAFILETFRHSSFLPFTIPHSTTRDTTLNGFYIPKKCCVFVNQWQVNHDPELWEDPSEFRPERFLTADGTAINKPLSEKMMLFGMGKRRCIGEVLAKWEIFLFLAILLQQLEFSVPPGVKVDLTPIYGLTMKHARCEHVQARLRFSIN
Chain of 3',5'-cyclic-AMP phosphodiesterase 4B (Homo sapiens) (Q07343 whole entry, looked up): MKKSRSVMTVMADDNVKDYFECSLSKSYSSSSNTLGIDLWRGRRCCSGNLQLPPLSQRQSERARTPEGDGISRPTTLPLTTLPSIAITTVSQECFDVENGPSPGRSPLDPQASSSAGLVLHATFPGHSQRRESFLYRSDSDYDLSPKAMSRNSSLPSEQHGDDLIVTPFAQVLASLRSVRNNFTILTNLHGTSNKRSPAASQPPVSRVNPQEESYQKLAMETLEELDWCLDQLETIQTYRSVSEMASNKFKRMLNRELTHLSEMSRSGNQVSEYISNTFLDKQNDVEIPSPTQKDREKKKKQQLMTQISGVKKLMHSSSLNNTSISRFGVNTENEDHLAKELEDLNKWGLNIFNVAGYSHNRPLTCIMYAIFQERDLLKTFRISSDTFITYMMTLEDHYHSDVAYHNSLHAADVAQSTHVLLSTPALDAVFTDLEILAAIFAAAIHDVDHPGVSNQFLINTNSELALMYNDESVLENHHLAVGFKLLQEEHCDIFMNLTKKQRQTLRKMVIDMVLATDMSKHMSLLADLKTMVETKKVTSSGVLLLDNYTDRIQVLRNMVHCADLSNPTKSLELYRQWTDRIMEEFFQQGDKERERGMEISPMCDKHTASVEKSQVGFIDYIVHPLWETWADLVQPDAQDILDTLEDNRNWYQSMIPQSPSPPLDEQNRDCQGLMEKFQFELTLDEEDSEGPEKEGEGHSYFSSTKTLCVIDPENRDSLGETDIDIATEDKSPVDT
Chain of Luciferin 4-monooxygenase (Photinus pyralis) (P08659 whole entry, looked up): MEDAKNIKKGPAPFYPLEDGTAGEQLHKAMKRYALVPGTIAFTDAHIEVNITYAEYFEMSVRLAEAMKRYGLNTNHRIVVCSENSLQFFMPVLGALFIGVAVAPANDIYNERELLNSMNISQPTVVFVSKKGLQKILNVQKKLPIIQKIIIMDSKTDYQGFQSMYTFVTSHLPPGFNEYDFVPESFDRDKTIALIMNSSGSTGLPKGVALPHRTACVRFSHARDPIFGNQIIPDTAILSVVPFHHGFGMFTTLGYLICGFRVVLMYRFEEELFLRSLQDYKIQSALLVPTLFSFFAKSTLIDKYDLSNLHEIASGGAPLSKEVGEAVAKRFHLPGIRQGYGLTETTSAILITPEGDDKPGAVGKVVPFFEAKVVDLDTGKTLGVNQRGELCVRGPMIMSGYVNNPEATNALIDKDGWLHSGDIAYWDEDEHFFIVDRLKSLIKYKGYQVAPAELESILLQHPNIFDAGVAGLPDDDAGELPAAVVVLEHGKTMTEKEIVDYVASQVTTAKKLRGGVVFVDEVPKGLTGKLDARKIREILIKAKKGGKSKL
Chain of Ubiquitin carboxyl-terminal hydrolase 1 (Homo sapiens) (O94782 whole entry, looked up): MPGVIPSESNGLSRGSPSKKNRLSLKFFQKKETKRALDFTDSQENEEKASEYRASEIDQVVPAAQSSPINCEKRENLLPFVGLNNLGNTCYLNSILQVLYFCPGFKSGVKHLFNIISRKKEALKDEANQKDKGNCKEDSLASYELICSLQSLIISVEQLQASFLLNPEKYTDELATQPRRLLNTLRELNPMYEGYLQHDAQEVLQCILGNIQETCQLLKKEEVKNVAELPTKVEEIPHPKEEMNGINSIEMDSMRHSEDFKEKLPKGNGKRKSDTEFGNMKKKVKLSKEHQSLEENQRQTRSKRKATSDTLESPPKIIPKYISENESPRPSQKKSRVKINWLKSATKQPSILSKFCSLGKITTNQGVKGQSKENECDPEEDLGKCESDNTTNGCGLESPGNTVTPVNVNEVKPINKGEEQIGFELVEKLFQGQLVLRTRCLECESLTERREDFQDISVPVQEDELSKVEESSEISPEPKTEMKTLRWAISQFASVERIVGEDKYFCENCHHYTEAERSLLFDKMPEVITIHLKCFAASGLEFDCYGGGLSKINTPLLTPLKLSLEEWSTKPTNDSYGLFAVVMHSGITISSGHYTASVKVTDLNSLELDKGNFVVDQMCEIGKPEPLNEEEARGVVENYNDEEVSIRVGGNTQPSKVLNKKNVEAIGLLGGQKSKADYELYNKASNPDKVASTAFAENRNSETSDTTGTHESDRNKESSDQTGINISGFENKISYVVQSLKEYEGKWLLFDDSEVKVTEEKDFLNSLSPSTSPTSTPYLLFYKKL

C[C@@H]1C[C@H](OC(=O)[C@@H](O)c2ccccc2)CC(C)(C)N1C
inactive: outcome [1] | Potency [2] | outcome [3] | Potency [4] > 20.6 µM | Potency [5] > 20.6 µM | Potency [6] | outcome [7] | activity change, negative = inhibition [8] -2.91% | Potency [9]
-7.41%: max response [8, 14]
-2.86%: max response [8, 13]

C#C[C@@]1(O)CC[C@@H]2[C@@H]3CCC4=CC(=O)CC[C@@H]4[C@H]3CC[C@]21CC
-10.3%: max response [8, 13]
-10.4%: max response [8, 14]
inactive: outcome [1] | Potency [2] | outcome [3] | Potency [5] > 20.6 µM | Potency [6] | outcome [7] | activity change, negative = inhibition [8] -1.97% | Potency [10]
active: Potency [4] 0.0832 µM

C[C@H](N[C@@H](C)COc1ccccc1)[C@H](O)c1ccc(O)cc1
active: Potency [2] 5.01 µM | Potency (W2) 4.55 µM
inactive: outcome [1] | activity change, negative = inhibition [11] -9.06% | Potency [5] > 20.6 µM | Potency [6] | outcome [7] | activity change, negative = inhibition [8] 0.23% | Potency [10] | Potency [9] | activity, negative = inhibition [12, 15] 2.67% | activity, negative = inhibition [12, 16] 10.2% | Potency (C2A) | Potency (CP238) | Potency (CP256) | Potency (FAB9) | Potency (JCK) | Potency (PC49) | Potency (SC27B)
-3.47%: max response [8, 14]
-4.01%: max response [8, 13]

CN[C@H]1[C@H](O)[C@@H](O[C@@H]2[C@H](O)[C@@H](O[C@H]3OC(CN)=CC[C@H]3N)[C@@H](N)C[C@H]2N)OC[C@@]1(C)O
-0.476%: max response [8, 14]
inactive: outcome [1] | activity change, negative = inhibition [11] -17.3% | outcome [3] | Potency [4] > 20.6 µM | Potency [5] > 20.6 µM | Potency [6] | outcome [7] | activity change, negative = inhibition [8] 0.656% | Potency [10] | Potency [9] | activity, negative = inhibition [12, 15] 3.71% | activity, negative = inhibition [12, 16] 6.19% | Potency (C2A) | Potency (CP238) | Potency (CP256) | Potency (FAB9) | Potency (JCK) | Potency (PC49) | Potency (SC27B) | Potency (W2)
-1.73%: max response [8, 13]

CN(C)CCOC(=O)[C@@H](c1ccccc1)C1(O)CCCC1
active: Potency (W2) 8.49 µM
2.88%: max response [8, 13]
inactive: outcome [1] | Potency [2] | outcome [3] | Potency [4] > 20.6 µM | Potency [5] > 20.6 µM | Potency [6] | outcome [7] | activity change, negative = inhibition [8] -1.19% | Potency [10] | Potency [9] | activity, negative = inhibition [12, 17] 22.6% | activity, negative = inhibition [12, 18] 8.77% | Potency (C2A) | Potency (CP238) | Potency (CP256) | Potency (FAB9) | Potency (JCK) | Potency (PC49) | Potency (SC27B)
1.92%: max response [8, 14]

CNCCC=C1c2ccccc2C=Cc2ccccc21
inactive: outcome [1] | outcome [3] | Potency [5] > 20.6 µM | Potency [6] | activity change, negative = inhibition [8] -3.6%
-8.1%: max response [8, 14]
-2.2%: max response [8, 13]
active: Potency [2] 6.31 µM

C[C@H]1CC[C@@H]2[C@@H](C)[C@H]3[C@H](C[C@H]4[C@@H]5CC=C6C[C@@H](O[C@]7(O[C@H]8O[C@@H](C)[C@@H](O)[C@@H](O)[C@@H]8O)C[C@@H](O[C@@H]8O[C@H](CO)[C@@H](O)[C@H](O)[C@@H]8O)[C@@H](O)[C@H](CO)O7)CC[C@]6(C)[C@H]5CC[C@@]34C)N2C1
inactive: outcome [1] | Potency [2] | outcome [3] | Potency [4] > 20.6 µM | Potency [5] > 20.6 µM | Potency [6] | outcome [7] | activity change, negative = inhibition [8] -0.703% | Potency [10]
-10.1%: max response [8, 14]
-8.96%: max response [8, 13]

CC(=O)O[C@H]1C[C@@]2(C)[C@H](C[C@@H](O)[C@H]3[C@@]4(C)CC[C@@H](O)[C@@H](C)[C@H]4CC[C@@]32C)C1=C(CCC=C(C)C)C(=O)O
-3.61%: max response [8, 13]
-6.42%: max response [8, 14]
inactive: outcome [1] | activity change, negative = inhibition [11] -11.2% | outcome [3] | Potency [4] > 20.6 µM | Potency [5] > 20.6 µM | outcome [7] | activity change, negative = inhibition [8] -3.43% | Potency [10] | Potency [9] | activity, negative = inhibition [12, 17] 7.93% | activity, negative = inhibition [12, 18] 2.16% | Potency (C2A) | Potency (CP238) | Potency (CP256) | Potency (FAB9) | Potency (JCK) | Potency (PC49) | Potency (SC27B) | Potency (W2)

COc1cc2nc(N3CCN(C(=O)[C@@H]4COc5ccccc5O4)CC3)nc(N)c2cc1OC
active: Potency (W2) 5.36 µM
-1.2%: max response [8, 13]
inactive: outcome [1] | Potency [2] | outcome [3] | Potency [6] | outcome [7] | activity change, negative = inhibition [8] -1.08% | Potency [9] | activity, negative = inhibition [12, 18] -13.1% | Potency (C2A) | Potency (CP238) | Potency (CP256) | Potency (FAB9) | Potency (JCK) | Potency (PC49) | Potency (SC27B)
-1.61%: max response [8, 14]

NCc1ccccc1CC(=O)N[C@@H]1C(=O)N2C(C(=O)O)=C(CSc3nnnn3CC(=O)O)CS[C@@H]12
-13.9%: max response [8, 14]
inactive: outcome [1] | Potency [2] | Potency [4] > 20.6 µM | outcome [7] | activity change, negative = inhibition [8] -0.0833% | Potency [9] | activity, negative = inhibition [12, 15] 1.91% | activity, negative = inhibition [12, 16] -4.65% | Potency (C2A) | Potency (CP238) | Potency (CP256) | Potency (FAB9) | Potency (JCK) | Potency (PC49) | Potency (SC27B) | Potency (W2)
-14.4%: max response [8, 13]

COc1cc2cc3c4cc(OC)c(OC)cc4cc[n+]3c(C)c2cc1OC
inactive: outcome [1] | Potency [2] | outcome [3] | Potency [5] > 20.6 µM | outcome [7] | activity change, negative = inhibition [8] 0.187% | Potency [10]
-9.25%: max response [8, 13]
-9.88%: max response [8, 14]

Reference: PubChem BioAssay (NCATS)
